# Source: the supplement of paper PMC3334620
# Whole data set: some 33,000 sequences, median “E-score (-0.5 to 0.5)” near -0.035, cut for the highest 2% near 0.35. What follows is part of a selection rich in the highest values, with near analogues and random picks from the rest.
# Target: T1, Pdr3 (UniProt P33200)
# T1 sequence: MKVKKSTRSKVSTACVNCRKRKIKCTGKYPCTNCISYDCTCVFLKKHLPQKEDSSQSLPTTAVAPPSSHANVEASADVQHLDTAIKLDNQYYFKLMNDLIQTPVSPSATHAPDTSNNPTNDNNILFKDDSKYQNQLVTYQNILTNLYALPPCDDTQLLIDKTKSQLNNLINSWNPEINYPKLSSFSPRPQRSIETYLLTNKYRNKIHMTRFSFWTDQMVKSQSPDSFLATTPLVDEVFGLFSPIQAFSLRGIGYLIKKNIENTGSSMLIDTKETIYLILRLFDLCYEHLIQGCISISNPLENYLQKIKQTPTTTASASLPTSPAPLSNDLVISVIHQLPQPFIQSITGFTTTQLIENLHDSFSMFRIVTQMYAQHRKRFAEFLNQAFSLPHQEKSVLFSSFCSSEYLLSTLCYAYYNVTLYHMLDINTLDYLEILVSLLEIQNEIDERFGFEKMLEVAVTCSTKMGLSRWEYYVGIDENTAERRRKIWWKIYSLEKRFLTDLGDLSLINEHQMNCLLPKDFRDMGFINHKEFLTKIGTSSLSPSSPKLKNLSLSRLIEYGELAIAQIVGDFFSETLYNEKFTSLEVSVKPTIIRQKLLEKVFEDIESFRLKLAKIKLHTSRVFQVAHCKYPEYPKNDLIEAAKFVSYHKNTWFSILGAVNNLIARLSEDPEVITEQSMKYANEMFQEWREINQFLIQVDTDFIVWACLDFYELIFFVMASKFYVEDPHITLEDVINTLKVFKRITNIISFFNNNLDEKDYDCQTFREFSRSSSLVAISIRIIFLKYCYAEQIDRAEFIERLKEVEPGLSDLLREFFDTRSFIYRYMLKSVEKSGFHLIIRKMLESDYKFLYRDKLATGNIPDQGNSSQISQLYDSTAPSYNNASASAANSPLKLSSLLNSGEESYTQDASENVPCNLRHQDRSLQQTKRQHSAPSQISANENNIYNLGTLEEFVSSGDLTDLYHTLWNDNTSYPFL
# Assay: PBM E-score (8-mer binding enrichment) (E-score (-0.5 to 0.5)); higher = stronger / more preferred TF binding
# Details: protein concentration: 200 nM; construct: GST-full length
# Procedure: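 Universal 'all 10-mer' protein binding microarrays (Agilent AMADID 015681) probed with GST-tagged S. cerevisiae TFs (full-length or DBD) made by in vitro transcription/translation (PURExpress), about 100-200 nM. Bound TF was detected with fluorescent anti-GST. Each ungapped 8-mer (which stands for itself and its reverse complement) is scored by the PBM enrichment score (E-score), a modified Wilcoxon-Mann-Whitney statistic from -0.5 to +0.5, computed with the Universal PBM Analysis Suite. Scale: above 0.35 generally sequence-specific binding.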
row,Sequence,PBM E-score
1,TCCGGAGA,0.44
2,AGCGGCGC,0.137
3,GAGGTGTA,-0.13
4,GCGGATAC,0.311
5,ACCGGGCG,0.0259
6,TCCATGGA,0.423
7,TCTCTACA,-0.249
8,ACCCGGGC,0.424
9,ACATCCGT,0.216
10,CCGCCCGC,0.241
11,CTCCGCGC,0.368
12,AGCGGACC,0.175
13,CGCGCGGC,0.373
14,AGTCGGCC,0.13
15,AAATCTAT,-0.00749
16,ATCTAAAC,-0.113
17,ACTAGTAC,-0.105
18,AGCAGCAC,-0.129
19,ATGTCCGC,0.223
20,CGGTCGAA,0.0584
21,ATCGCGGC,0.213
22,CCCTGACA,-0.222
23,CGCAATGC,-0.0405
24,CCGTTCCC,0.253
25,AGTTCCGC,0.467

row,Sequence,PBM E-score
1,AGCTCCCT,-0.178
2,GCCGCATA,0.237
3,AGAGCATC,-0.0714
4,CGTTTGCA,0.0843
5,CGCGCGGA,0.383
6,AAGTTCCT,0.0364
7,ACCCGGTA,0.215
8,TCGCTTCA,-0.114
9,ATCGGAGA,0.25
10,GCCCAGGC,-0.138
11,GAATCAGC,-0.124
12,GGCGGCCC,-0.00494
13,ATGGAAAG,0.0226
14,CACCGCGA,0.032
15,CCGGGCCG,0.399
16,CATTCCTC,0.0812
17,ATAAGCAA,-0.128
18,TGCGGACA,0.237
19,CTTCCCGA,0.291
20,ACGGATCT,0.271
21,ACTCCGAT,0.203
22,AAGCCGTC,0.178
23,CCCGGAAC,0.467
24,AATTCCCA,-0.171
25,AAAACCCG,0.319

row,Sequence,PBM E-score
1,CCGGGGCC,0.367
2,AGCGGCGA,0.197
3,AGTGCGGA,0.377
4,ACTATGTA,-0.181
5,AACCGCGG,0.457
6,AGTTCAAT,-0.139
7,TAGCATGA,-0.224
8,AATCGGAG,0.276
9,GACAAGTA,0.00093
10,ACTCCGGC,0.315
11,CCCGCCCG,0.372
12,ATACAGCG,-0.116
13,CACCATAA,-0.109
14,AGGGCCCG,0.182
15,CCACCTTA,-0.0834
16,GCCTGGCC,0.00694
17,CGCCGGTA,0.13
18,CTCCGGGC,0.236
19,AGCGGACA,0.154
20,CGCGGTCC,0.384
21,CTATCTAA,0.00128
22,CAGGCCAC,0.00119
23,GGTTCCAA,0.273
24,CCTACGGA,0.239
25,AACCGGAT,0.316

row,Sequence,PBM E-score
1,GTCAGTAA,-0.145
2,CGTCGTAA,-0.0777
3,CGGGAATA,0.331
4,CCCCCGCG,0.349
5,GGACGGCC,0.188
6,GCCGGGCC,0.12
7,AGGAAAAC,0.0846
8,CAGGAAAG,-0.278
9,AAGAAATC,-0.104
10,AATCCGGT,0.294
11,GAGTACTC,0.0872
12,CCACCGGA,0.428
13,GAACCCTA,-0.0298
14,CAAGGTAC,-0.25
15,CTTCCGCC,0.336
16,TCAGTAAA,-0.00839
17,AAACGTCA,-0.149
18,AATGGAAG,0.0364
19,GCGGAGTA,0.245
20,ACCCGGAC,0.317
21,AGGATATC,-0.0388
22,CGGAACTC,0.452
23,ATTTGCAG,-0.0031
24,GGCGGAAC,0.467
25,ATCATTCC,0.281

row,Sequence,PBM E-score
1,GAGTGCTA,-0.0621
2,CCGCCCCG,0.435
3,AGGAATGA,-0.0139
4,ACGGCCGG,0.344
5,CTCGGACA,0.285
6,GGAGTCAC,-0.0786
7,CTCTTCCC,0.0704
8,AAGGAACA,-0.129
9,AAGGAATA,-0.0227
10,CGGACCCG,0.392
11,CGGAATTA,0.43
12,ACCCATGC,-0.0401
13,GGAGCACA,0.0257
14,AAAAGATC,-0.0361
15,ACCGTTCC,0.364
16,GGGAAGAA,-0.0436
17,ATCCGGTG,0.35
18,AAAGTCTC,-0.186
19,CCTTTTAG,-0.291
20,CCGGAATC,0.471
21,GACGTATC,-0.0675
22,GTCGGATA,0.218
23,CGGCTCGA,0.174
24,CTAATCTC,-0.0806
25,AAGCCGCC,0.0806

row,Sequence,PBM E-score
1,GCTGCAAA,-0.0739
2,CAAAGAGC,-0.0254
3,GGTCGGCA,-0.00943
4,ATCCGAAT,0.365
5,GCGCCCCC,-0.146
6,AAAGCTTT,0.00459
7,CGACCGGA,0.358
8,ATCCCGAA,0.308
9,GGTAAAGA,-0.0497
10,CCGGAACA,0.471
11,ATGGAGCG,0.0393
12,ATGGATAC,-0.0299
13,CCGCCGCA,0.202
14,CTGATAGA,-0.118
15,ATAAGCAG,-0.127
16,ACCCCGTA,0.006
17,GCCGCCGA,0.292
18,GAACGGAA,0.469
19,AATATTCG,0.0118
20,CCGGCGGC,0.325
21,ACTCCGGG,0.369
22,AATGTTAT,0.00821
23,CTAGTCTC,-0.269
24,CAGGTAAA,-0.0305
25,GCGCGCGC,0.388

row,Sequence,PBM E-score
1,AACCGCGA,0.277
2,CTGCGGGC,0.218
3,CCCGGAGA,0.387
4,GTCGGAGA,0.173
5,GTGGTTCA,0.0321
6,CATGTTTA,-0.0824
7,AGTTTGAT,0.0669
8,CGGGATTC,0.382
9,ACCGCGGA,0.488
10,CAGCGGAA,0.429
11,ATGTACCG,-0.0139
12,ACCCAGAG,-0.132
13,CTTCAAAG,-0.275
14,ACAGAGCT,-0.292
15,ATCAGTCA,0.0413
16,AAGGAACG,0.00917
17,ATCCGTGA,0.306
18,CGAAGAAC,0.119
19,AGGCACGC,0.049
20,ACCTCGGA,0.357
21,CCGGTCCC,0.312
22,CGCCGTCC,0.115
